In PubChem BioAssay:
Values joined by “and” are separate entries in the source; they are usually repeats but may differ in a detail not shown here. Identical values can stand only once. Active and inactive are the calls of the source.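 The calls were made as follows, unless noted: active = normalized viability below 100% at a tested concentration; inactive = the rest.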

How the values were obtained:
[1] = P. berghei load reduction in hepatocytes – cell-based, HepG2, luciferase luminescence, HepG2 viability, primary screen (AID 624349; in the data active = parasite load remaining mostly below about 12%, no sharp cut-off; inactive = mostly above about 10%;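 also: 100% = mean of DMSO negative control wells on the same plate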); details: P. berghei liver stage in HepG2, luciferase luminescence, concentration not given here; parasite load remaining: stronger effect = lower value; viability: measured here: HepG2 viability without parasites
[2] = signal quenchers or enhancers, Cy5 substrate/SSB – biochemical, NIH Clinical Collection, E. coli SSB, artefact control for HCV NS3 helicase inhibitor project (AID 743268; call rule not given here); details: Cy5-oligo bound E. coli SSB, fluorescence interference
[3] = tested on: Hepatitis C virus NS3 helicase; test: blockers of NS3h binding to DNA – biochemical, fluorescence polarization, NIH Clinical Collection, primary screen (AID 743270; call rule not given here); details: NS3 helicase binding to Cy5-dT15 DNA, stronger effect = higher value, concentration not given here
[4] = target: Single-stranded DNA-binding protein (Escherichia coli (strain K12)) (UniProt P0AGE0); test: SSB-ssDNA binding inhibitors – biochemical, fluorescence polarization, NIH Clinical Collection, counter-screen for HCV NS3 helicase inhibitor project (AID 743271; in the data active = inhibition above about 28%); details: E. coli SSB-DNA binding, stronger effect = higher value, concentration not given here
[5] = compounds distorting NS3 helicase fluorescence signal – biochemical, NIH Clinical Collection, artefact control for HCV NS3 helicase inhibitor project (AID 743272; call rule not given here;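 also: HCV NS3 helicase with a Cy5 labelled single stranded DNA probe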); details: fluorescence interference counterscreen, HCV NS3 helicase assay; stronger effect = lower value
[6] = modulation of C. elegans fzo-1 (AID 1259413; call rule not given here;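 also: fzo-1 mutant C. elegans worms in liquid wells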); details: C. elegans fzo-1 modulator screen, mean read-out; stronger effect = higher value
[7] = viability loss with induced miR-34 in A549 – imaging, A549 dox-inducible miR-34, nuclei and caspase counts, primary screen (AID 1347080;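 active = compounds whose cell count with miR-34 switched on is under 0.7 times the count with it off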); details: A549 miR-34 inducible, Hoechst nuclei count, 48 h
F380Y = test: BK channel mutant inhibitors and activators – cell-based, U2OS BacMam, thallium flux, beta subunits, selectivity assay, profiling panel (AID 1259406;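 active = thallium flux through the channel raised or lowered by more than 3 SD from vehicle-only wells, actives on both sides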;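 also: initial slope of Thallos dye fluorescence rise after thallium is added; log ratio against the mean of 0.3% DMSO vehicle wells on the same plate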); details: U2OS BacMam BK variants, at 30 µM
F380Y/beta1 = test: as above; details: U2OS BacMam BK variants, at 30 µM
F380Y/beta2Delta = test: as above; details: U2OS BacMam BK variants, at 30 µM
F380Y/beta4 = test: as above; details: U2OS BacMam BK variants, at 30 µM
[8] = target: Calcium-activated potassium channel subunit alpha-1 (Homo sapiens) + Leucine-rich repeat-containing protein 26 (Homo sapiens) (UniProt Q12791+Q2I0M4); test: as above; details: U2OS BacMam BK variants, F380Y/Slo1WT/gamma1, at 30 µM
Sequence of Calcium-activated potassium channel subunit alpha-1 (Homo sapiens) + Leucine-rich repeat-containing protein 26 (Homo sapiens) (Q2I0M4 whole entry, looked up, one chain of several): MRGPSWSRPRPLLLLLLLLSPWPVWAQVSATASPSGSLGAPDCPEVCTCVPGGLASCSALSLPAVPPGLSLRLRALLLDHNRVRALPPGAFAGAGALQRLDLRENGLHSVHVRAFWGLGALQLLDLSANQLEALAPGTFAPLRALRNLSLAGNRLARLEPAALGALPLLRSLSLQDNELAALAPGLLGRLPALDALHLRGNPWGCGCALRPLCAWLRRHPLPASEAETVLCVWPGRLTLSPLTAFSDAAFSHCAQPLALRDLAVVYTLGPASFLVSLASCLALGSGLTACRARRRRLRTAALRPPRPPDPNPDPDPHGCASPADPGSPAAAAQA

R275C = test: as above; details: U2OS BacMam BK variants, at 30 µM
R275C/beta1 = test: as above; details: U2OS BacMam BK variants, at 30 µM
R275C/beta2Delta = test: as above; details: U2OS BacMam BK variants, at 30 µM
R275C/beta4 = test: as above; details: U2OS BacMam BK variants, at 30 µM
R275C/Slo1WT/beta2 = test: as above; details: U2OS BacMam BK variants, at 30 µM
[9] = EMT-state selective cytotoxicity in co-culture – imaging, PC-3E GFP, TEM4-18 mCherry, primary screen (AID 1345086;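 active = compounds killing one labelled cell type while sparing the other, by normalised counts and ratio limits, not self-fluorescent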;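 also: cells exposed to compound for 72 h before imaging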;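 as to red/green cell ratio (normalised): normalised mesenchymal count divided by normalised epithelial count so high means epithelial killing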); details: PC-3E GFP / TEM4-18 mCherry co-culture, imaging cell counts, at 1 µM
[10] = MELAS cybrid and Rieske KO viability enhancers – cell-based, MELAS cybrids, Rieske KO mouse fibroblasts, CellTiter-Glo, primary screen (AID 1508586;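 active = mean z-score across replicates of 1.96 or higher in either the MELAS or the Rieske mutant cell line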;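 also: z relative to plate mean and SD of compound and empty wells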); details: low glucose
[11] = drug combination growth inhibition, ovarian cancer – cell-based, oncology-focused library, rucaparib conditional, profiling panel (AID 1508598); details: patient-derived ovarian cancer cells, CellTiter-Glo viability, 144 h, stronger effect = lower value

Compound: CCCCN1CCCC1CNC(=O)c1cc(C#N)c2ccccc2c1OC (stereo not drawn)
- parasite load remaining [1]: 35.8% (inactive)
- viability [1]: 66.3%
- fluorescence ratio [2]: 0.93 (inactive)
- inhibition [3]: -0.22% (inactive)
- inhibition [4]: 2.76% (inactive)
- fluorescence ratio [5]: 0.91 (inactive)
- mean signal [6]: 308 (inactive)
- fold change ([7]; stronger effect = lower value, cell number ratio, induced over uninduced): 0.818 (inactive) and 0.935 (inactive)
- fold change ([7]; measured here: relative caspase fold change +Dox/-Dox): 0.846 and 1.44
- cell count ([7]; measured here: total cells with miR-34 induction, stronger effect = lower value): 8480 and 8490
- cell count ([7]; measured here: total cells without miR-34 induction): 10400 and 9080
- log fold change Tl+ flux (F380Y): -0.12 (active)
- log fold change Tl+ flux (F380Y/beta1): -0.109 (active)
- log fold change Tl+ flux (F380Y/beta2Delta): -0.243 (active)
- log fold change Tl+ flux (F380Y/beta4): -0.221 (active)
- log fold change Tl+ flux [8]: -0.0355 (inactive)
- log fold change Tl+ flux (R275C): -0.0841 (inactive)
- log fold change Tl+ flux (R275C/beta1): -0.0222 (inactive)
- log fold change Tl+ flux (R275C/beta2Delta): -0.085 (inactive)
- log fold change Tl+ flux (R275C/beta4): -0.0283 (inactive)
- log fold change Tl+ flux (R275C/Slo1WT/beta2): -0.00509 (inactive)

Compound: O=C(c1ccc(OCCN2CCCCC2)cc1)c1c(-c2ccc(O)cc2)sc2cc(O)ccc12
- fluorescence ratio [2]: 1.04 (inactive)
- inhibition [3]: -7.73% (inactive)
- inhibition [4]: 4.1% (inactive)
- fluorescence ratio [5]: 0.8 (active)
- mean signal [6]: 205 (inactive)
- red/green cell ratio (normalised) ([9]; actives lie on both sides, counts scaled to control wells, 1 = unselective): 1.03 (inactive)
- normalised cell number ([9]; measured here: epithelial PC-3E GFP cell survival): 0.9
- normalised cell number ([9]; measured here: mesenchymal TEM4-18 mCherry cell survival): 0.93
- z-score ([10]; MELAS cybrid survival, CellTiter-Glo 48 h, stronger effect = higher value): -0.537 (inactive) and -0.644 (inactive) and -0.85 (inactive)
- z-score ([10]; Rieske KO mouse fibroblast survival, CellTiter-Glo 72 h): 0.306 and -0.238 and 0.0318
- viability ([11]; at 0.000305 µM, OCI-C5x cells, with rucaparib 10 µM, 100% = cells with rucaparib alone): 108% (inactive)
- viability ([11]; at 0.000305 µM, OCI-C5x cells, without rucaparib): 112% (inactive)
- viability ([11]; at 0.000305 µM, OCI-P5x cells, with rucaparib 20 µM, 100% = cells with rucaparib alone): 101% (inactive)
- viability ([11]; at 0.000305 µM, OCI-P5x cells, without rucaparib): 110% (inactive)
- viability ([11]; at 0.00122 µM, OCI-C5x cells, with rucaparib 10 µM, 100% = cells with rucaparib alone): 116% (inactive)
- viability ([11]; at 0.00122 µM, OCI-C5x cells, without rucaparib): 116% (inactive)
- viability ([11]; at 0.00122 µM, OCI-P5x cells, with rucaparib 20 µM, 100% = cells with rucaparib alone): 97.6% (active)
- viability ([11]; at 0.00122 µM, OCI-P5x cells, without rucaparib): 103% (inactive)
- viability ([11]; at 0.00488 µM, OCI-C5x cells, with rucaparib 10 µM, 100% = cells with rucaparib alone): 131% (inactive)
- viability ([11]; at 0.00488 µM, OCI-C5x cells, without rucaparib): 107% (inactive)
- viability ([11]; at 0.00488 µM, OCI-P5x cells, with rucaparib 20 µM, 100% = cells with rucaparib alone): 79.4% (active)
- viability ([11]; at 0.00488 µM, OCI-P5x cells, without rucaparib): 94.8% (active)
- viability ([11]; at 0.0195 µM, OCI-C5x cells, with rucaparib 10 µM, 100% = cells with rucaparib alone): 113% (inactive)
- viability ([11]; at 0.0195 µM, OCI-C5x cells, without rucaparib): 110% (inactive)
- viability ([11]; at 0.0195 µM, OCI-P5x cells, with rucaparib 20 µM, 100% = cells with rucaparib alone): 90% (active)
- viability ([11]; at 0.0195 µM, OCI-P5x cells, without rucaparib): 94.3% (active)
- viability ([11]; at 0.0781 µM, OCI-C5x cells, with rucaparib 10 µM, 100% = cells with rucaparib alone): 121% (inactive)
- viability ([11]; at 0.0781 µM, OCI-C5x cells, without rucaparib): 107% (inactive)
- viability ([11]; at 0.0781 µM, OCI-P5x cells, with rucaparib 20 µM, 100% = cells with rucaparib alone): 118% (inactive)
- viability ([11]; at 0.0781 µM, OCI-P5x cells, without rucaparib): 125% (inactive)
- viability ([11]; at 0.313 µM, OCI-C5x cells, with rucaparib 10 µM, 100% = cells with rucaparib alone): 114% (inactive)
- viability ([11]; at 0.313 µM, OCI-C5x cells, without rucaparib): 118% (inactive)
- viability ([11]; at 0.313 µM, OCI-P5x cells, with rucaparib 20 µM, 100% = cells with rucaparib alone): 105% (inactive)
- viability ([11]; at 0.313 µM, OCI-P5x cells, without rucaparib): 104% (inactive)
- viability ([11]; at 1.25 µM, OCI-C5x cells, with rucaparib 10 µM, 100% = cells with rucaparib alone): 134% (inactive)
- viability ([11]; at 1.25 µM, OCI-C5x cells, without rucaparib): 117% (inactive)
- viability ([11]; at 1.25 µM, OCI-P5x cells, with rucaparib 20 µM, 100% = cells with rucaparib alone): 89.1% (active)
- viability ([11]; at 1.25 µM, OCI-P5x cells, without rucaparib): 101% (inactive)
- viability ([11]; at 5 µM, OCI-C5x cells, with rucaparib 10 µM, 100% = cells with rucaparib alone): 124% (inactive)
- viability ([11]; at 5 µM, OCI-C5x cells, without rucaparib): 109% (inactive)
- viability ([11]; at 5 µM, OCI-P5x cells, with rucaparib 20 µM, 100% = cells with rucaparib alone): 40% (active)
- viability ([11]; at 5 µM, OCI-P5x cells, without rucaparib): 63.8% (active)
- log fold change Tl+ flux (F380Y): 0.0852 (inactive)
- log fold change Tl+ flux (F380Y/beta1): 0.00638 (inactive)
- log fold change Tl+ flux (F380Y/beta2Delta): 0.0463 (inactive)
- log fold change Tl+ flux (F380Y/beta4): 0.0721 (inactive)
- log fold change Tl+ flux [8]: -0.00263 (inactive)
- log fold change Tl+ flux (R275C): 0.0285 (inactive)
- log fold change Tl+ flux (R275C/beta1): 0.00107 (inactive)
- log fold change Tl+ flux (R275C/beta2Delta): 0.0378 (inactive)
- log fold change Tl+ flux (R275C/beta4): 0.0617 (inactive)
- log fold change Tl+ flux (R275C/Slo1WT/beta2): -0.0543 (inactive)
